From the supplement of paper PMC6522484
± gives the standard deviation of the averaged measurements.

Experiments:
[1] = system: DLD1; test: cell viability (CellTiter-Glo) relative to plate median (fraction of plate median); higher = more viable cells; conditions: 5 µM; treatment time 24 h; reporter: 7TFP
Procedure, shortened: (§1)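 Colorectal cancer cell lines stably transduced with lentiviral TCF/Wnt firefly luciferase reporters (7TFP or TCF4/Wnt) were seeded in 384-well plates. 24 h later they received library compounds at a final 5 µM for 24 h. Parallel plates were read for firefly luciferase or CellTiterGlo luminescence on a Tecan F500 reader. Each well's signal was normalised to the plate median (webcellHTS2, additive, no log transformation), and the mean of two independent replicates is reported.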

[2] = system: HCT116; test: as above; conditions: 5 µM; treatment time 24 h; reporter: TCF4/Wnt
Procedure, shortened: as §1

[3] = system: SW480; test: as above; conditions: 5 µM; treatment time 24 h; reporter: 7TFP
Procedure, shortened: as §1

[4] = system: DLD1; test: TCF/Wnt firefly luciferase reporter signal relative to plate median (fraction of plate median); higher = higher Wnt reporter signal; conditions: 5 µM; treatment time 24 h; reporter: 7TFP
Procedure, shortened: as §1

[5] = system: SW480; test: as above; conditions: 5 µM; treatment time 24 h; reporter: 7TFP
Procedure, shortened: as §1

Compound | cell viability [1] | cell viability [2] | cell viability [3] | TCF/Wnt firefly luciferase reporter signal [4] | TCF/Wnt firefly luciferase reporter signal [5]
C=C(C)[C@@H]1CC=C(CO)CC1 | 0.968 ± 0.1 | 0.972 ± 0.12 | 0.996 ± 0.0042 | 0.952 ± 0.016 | 0.972 ± 0.054
O=C1C(CC[S+]([O-])c2ccccc2)C(=O)N(c2ccccc2)N1c1ccccc1 (stereo not given) | 1.07 ± 0.028 | 1.09 ± 0.064 | 1.035 ± 0.0071 | 0.857 ± 0.079 | 0.885 ± 0.089
COc1ccc(-c2coc3cc(O)ccc3c2=O)c(O)c1O | 1.02 ± 0.035 | 0.993 ± 0.038 | 1.03 ± 0.014 | 1 ± 0.079 | 1.09 ± 0.028
O=c1cc(-c2ccccc2)oc2cccc(O)c12 | 0.972 ± 0.068 | 1.04 ± 0.073 | 1.04 ± 0.058 | 0.98 ± 0.0085 | 1.03
CC(COc1ccccc1)NC(C)C(O)c1ccc(O)cc1 (stereo not given) | 1.03 ± 0.096 | 0.966 ± 0.091 | 0.916 ± 0.017 | 1.18 ± 0.05 | 1.01 ± 0.076
COc1cc(C)cc2ccc(-c3ccc4c(c3O)[C@@H](C)N[C@H](C)C4)c(O)c12 | 1.17 ± 0.19 | 1.04 ± 0.077 | 1.05 ± 0.021 | 1.05 | 1.015 ± 0.0071
CC(C)c1c(C(=O)Nc2ccccc2)c(-c2ccccc2)c(-c2ccc(F)cc2)n1CC[C@@H](O)C[C@@H](O)CC(=O)O | 0.9915 ± 0.0092 | 1 ± 0.069 | 1.01 ± 0.076 | 0.966 ± 0.09 | 0.909 ± 0.013
CC(=O)Oc1c(C)c(C)c2c(c1C)CCC(C)(CCCC(C)CCCC(C)CCCC(C)C)O2 (stereo not drawn) [alpha-TOCHOPHERYL ACETATE] | 1.06 ± 0.085 | 1.02 ± 0.092 | 1.06 ± 0.014 | 1.12 ± 0.18 | 1.09 ± 0.057
COc1ccc(CCC(=O)c2c(O)cc(O[C@@H]3O[C@H](CO)[C@@H](O)[C@H](O)[C@H]3O[C@@H]3O[C@@H](C)[C@H](O)[C@@H](O)[C@H]3O)cc2O)cc1O | 0.96 ± 0.085 | 1.01 ± 0.024 | 0.975 ± 0.036 | 0.945 ± 0.079 | 1.04 ± 0.028
COCCOC(=O)C1=C(C)NC(C)=C(C(=O)OC(C)C)C1c1cccc([N+](=O)[O-])c1 (stereo not given) | 0.9 ± 0.1 | 0.916 ± 0.16 | 0.858 ± 0.11 | 0.967 ± 0.089 | 1.12 ± 0.11
CC1CC(OC(=O)C(O)c2ccccc2)CC(C)(C)N1C (stereo not given) | 1 ± 0.011 | 1.05 ± 0.021 | 1.02 | 1.05 ± 0.028 | 1.18 ± 0.057
Cc1cc(O)cc(=O)o1 | 1.05 ± 0.064 | 1.07 ± 0.05 | 1.04 ± 0.028 | 0.988 ± 0.1 | 1.03 ± 0.21
CCCOc1ccc2[nH]c(NC(=O)OC)nc2c1 | 0.979 ± 0.011 | 1.08 ± 0.2 | 1.13 ± 0.071 | 0.959 ± 0.21 | 0.957 ± 0.035
COc1ccc2c(c1OC)OC[C@@H](c1ccc(OC)c(OC)c1OC)C2 | 1.01 ± 0.069 | 1.1 ± 0.099 | 1.06 ± 0.035 | 1.04 ± 0.09 | 0.961 ± 0.055
CCOC(=O)c1ncn2c1CN(C)C(=O)c1cc(F)ccc1-2 | 0.944 ± 0.045 | 1.03 | 0.952 ± 0.025 | 0.996 ± 0.02 | 0.993 ± 0.0099
COc1ccc2c(c1)O[C@H]1c3ccc(OC)cc3OC[C@@H]21 | 0.969 ± 0.044 | 0.906 ± 0.12 | 0.979 ± 0.044 | 0.792 ± 0.025 | 0.969 ± 0.086
CN(C)CCOC(=O)C(c1ccccc1)C1(O)CCCC1 (stereo not given) | 0.986 ± 0.0014 | 1.07 ± 0.099 | 1 ± 0.013 | 1.12 ± 0.12 | 1.05 ± 0.12

Compound | cell viability [1] | cell viability [2] | cell viability [3] | TCF/Wnt firefly luciferase reporter signal [4] | TCF/Wnt firefly luciferase reporter signal [5]
CCCCN1CCCCC1C(=O)Nc1c(C)cccc1C (stereo not given) | 1.02 ± 0.055 | 0.949 ± 0.071 | 1.06 ± 0.042 | 0.901 ± 0.081 | 0.887 ± 0.047
Clc1ccccc1CN1CCc2sccc2C1 | 0.988 ± 0.013 | 1.07 ± 0.05 | 1 ± 0.057 | 0.934 ± 0.036 | 1.01 ± 0.071
CCCCCCCCCCCC1=C(O)C(=O)C=C(O)C1=O | 1.01 ± 0.06 | 1.12 ± 0.071 | 0.9665 ± 0.00071 | 1.1 ± 0.028 | 1.075 ± 0.0071
Cc1cn([C@H]2C[C@H](N=[N+]=[N-])[C@@H](CO)O2)c(=O)[nH]c1=O | 0.976 ± 0.012 | 0.958 ± 0.018 | 1 ± 0.022 | 0.874 ± 0.02 | 0.928 ± 0.011
O=c1cc[nH]c(=S)[nH]1 | 1.03 ± 0.073 | 1.04 ± 0.061 | 0.956 ± 0.076 | 1.03 ± 0.014 | 1.02 ± 0.028
c1ccc(CN(CC2=NCCN2)c2ccccc2)cc1 | 0.9805 ± 0.0092 | 1.03 ± 0.055 | 1.08 ± 0.021 | 1.18 ± 0.05 | 1.06 ± 0.096
CCCCC(=O)O[C@]1(C(=O)CO)[C@@H](C)C[C@H]2[C@@H]3CCC4=CC(=O)C=C[C@]4(C)[C@@]3(F)[C@@H](O)C[C@@]21C | 1.04 ± 0.021 | 1.15 ± 0.028 | 0.987 ± 0.047 | 0.868 ± 0.011 | 0.942 ± 0.22
O=C(O)[C@H](O)[C@@](O)(Cc1ccc(O)cc1)C(=O)O | 0.954 ± 0.08 | 0.962 ± 0.082 | 0.955 ± 0.021 | 1.005 ± 0.0071 | 0.923 ± 0.11
CO/C=C/C(=O)c1cc2cnc3c(=N)cc(NC(C)=O)c([nH]1)c23 [Lymphostin] | 1.08 ± 0.042 | 0.71 ± 0.12 | 1.14 ± 0.092 | 0.891 ± 0.011 | 0.947 ± 0.028
O=C(O)c1cc(=O)c(O)c2c(O)c(O)c(O)cc2c1 | 0.948 ± 0.066 | 0.82 ± 0.04 | 1 ± 0.05 | 0.806 ± 0.25 | 0.993 ± 0.12
CCOc1cccc(C(=O)c2ccc(O)c(O)c2O)c1 | 1.03 | 1.085 ± 0.0071 | 1.07 ± 0.021 | 1.04 ± 0.088 | 0.932 ± 0.019
Cc1cc(O)c2c3c(ccc2c1)C(=O)c1c(O)cccc1C3=O [Tetrangulol] | 1.02 ± 0.065 | 0.985 ± 0.018 | 0.972 ± 0.015 | 0.978 ± 0.023 | 0.974 ± 0.035
Oc1cccc(O)c1 | 1.02 ± 0.072 | 0.985 ± 0.013 | 1.01 ± 0.02 | 0.873 ± 0.074 | 1.02 ± 0.055
C=CC[C@@H]1/C=C(\C)C[C@H](C)C[C@H](OC)[C@H]2O[C@@](O)(C(=O)C(=O)N3CCCC[C@H]3C(=O)O[C@H](/C(C)=C/[C@@H]3CC[C@@H](O)[C@H](OC)C3)[C@H](C)[C@@H](O)CC1=O)[C@H](C)C[C@@H]2OC | 1.02 ± 0.22 | 1.05 ± 0.014 | 1.1 ± 0.021 | 1.08 ± 0.042 | 0.98 ± 0.0057
O=C(O)c1c2ccccc2cc2ccccc12 | 0.959 ± 0.043 | 1.02 ± 0.13 | 1.01 ± 0.052 | 0.934 ± 0.064 | 0.872 ± 0.073
C[N+](C)(C)C[C@H](O)CC(=O)[O-] | 0.964 ± 0.028 | 0.976 ± 0.022 | 0.965 ± 0.014 | 0.921 ± 0.014 | 0.961 ± 0.069
